Screening data: PubChem BioAssay, several laboratories
CHT PAM – allosterically activates the human high affinity choline transporter; Q9GZV3; CHT-expressing cells, membrane potential dye, choline EC20; hits give high values; LV-AA mutant CHT in HEK293 cells; B-score at 10 µM; 0.49% of 310,000 active; AID 488977;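 active means initial fluorescence not abnormally high and integrated response B-score, plate-corrected, over 3 SD above library mean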
MEKK2 mut-MEK5 – signal of MEK5 binding to mutant human MEKK2 PB1 domain. AID 1530. percent response, % at 10 µM. 0.35% of 290,000 active. bead flow cytometry, Alexa488-MEK5 binding to MEKK2 mutant; in the data active means percent response above about 24%, passing the limit was not always enough
Mot1-301 SUMO – blocks SUMOylation pathway, rescuing yeast Mot1-301 growth | S. cerevisiae Mot1-301 growth rescue, ATP luminescence, 38.5C; percent above DMSO median, 100 means doubled | growth rescue, % at 18.8 µM | 1% of 320,000 active;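 active means every valid replicate shows activation above 250% relative to neutral control wells; inactive means the rest, any valid replicate at or below 250%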;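 further: OY570 slx delta 5 strain wells were the positive control but not used for scaling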
MEKK3 PB1 HTS – MEKK3-MEK5 PB1 interaction, increase or decrease; Q99759; bead-based flow cytometry, Alexa488-MEK5 binding to MEKK3; actives lie on both sides; 0 = blocked by unlabeled MEK5, 100 = vehicle; binding response (% of control), % at 10 µM; 1.4% of 290,000 active; AID 1529;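 active means binding response more than 3 SD above or below the average of its plate-row segment, actives on both sides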;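 further: Alexa488 bead fluorescence after subtracting the streptavidin-only scavenger bead signal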
Target sequence (Q99759 whole entry, looked up): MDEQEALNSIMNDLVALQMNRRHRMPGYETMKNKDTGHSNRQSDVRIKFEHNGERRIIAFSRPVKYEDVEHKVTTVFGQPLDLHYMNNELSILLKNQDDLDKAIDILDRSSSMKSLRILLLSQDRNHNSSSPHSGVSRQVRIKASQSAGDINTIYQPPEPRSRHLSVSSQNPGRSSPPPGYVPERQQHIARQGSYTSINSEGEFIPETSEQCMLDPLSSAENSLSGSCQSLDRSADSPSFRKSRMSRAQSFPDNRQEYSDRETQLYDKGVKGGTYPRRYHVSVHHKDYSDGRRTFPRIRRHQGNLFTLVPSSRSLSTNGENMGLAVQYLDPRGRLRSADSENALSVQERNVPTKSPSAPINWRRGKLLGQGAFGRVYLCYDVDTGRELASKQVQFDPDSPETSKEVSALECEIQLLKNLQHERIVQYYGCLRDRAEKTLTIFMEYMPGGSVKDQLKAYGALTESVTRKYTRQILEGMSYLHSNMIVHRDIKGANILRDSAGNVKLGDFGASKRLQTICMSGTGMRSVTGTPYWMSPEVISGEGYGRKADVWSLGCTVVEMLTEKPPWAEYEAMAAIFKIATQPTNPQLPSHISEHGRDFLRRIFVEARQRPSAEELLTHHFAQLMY
CHT block – human CHT choline transport inhibition | Q9GZV3 | CHT-expressing cells, membrane potential dye, choline response; hits give low values | B-score at 10 µM | 0.86% of 310,000 active | AID 488975;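 active means B-score over 3 SD under the library average, and starting fluorescence ratio not unusually high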;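 further: choline stimulus applied at its EC90 after an EC20 pre-addition; B-score computed on integrated fluorescence ratio after choline addition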
MEKK2wt PB1 HTS – raises or lowers MEK5 binding to wildtype human MEKK2 PB1 domain; binding response (% of control), % at 10 µM; AID 1531; 1.1% of 290,000 active; bead flow cytometry, Alexa488-MEK5 binding to MEKK2 WT; actives lie on both sides; in the data active means binding response below about 67% or above about 130%
An asterisk follows results filed as active; i = inactive; . = no result given; + = active, no number; ! = not active in a repeat; [ ] = another dose, or the depositor's remark. Hits are enriched below; roughly 4.1% of the tested compounds scored in any of these assays.

SMILES	CHT PAM	MEKK2 mut-MEK5	Mot1-301 SUMO	MEKK3 PB1 HTS	CHT block	MEKK2wt PB1 HTS
O=C(CCc1ccc(O)c(O)c1)N/N=C/c1ccc2c(c1)OCO2	i	-1	-16	102	i	99
COCCN1C(=O)C(=O)/C(=C(/O)c2ccc(S(=O)(=O)N3CCOCC3)cc2)C1c1ccc(C(C)C)cc1 (centres undefined)	.	2	.	99	.	108
O=[N+]([O-])c1ccc(Oc2ccc(Oc3ccc(C(F)(F)F)cn3)cc2)nc1	i	-27	-4	87	i	82
CC(c1ccco1)N(C(=O)c1ccccc1NS(=O)(=O)c1cc([N+](=O)[O-])ccc1Cl)c1ccccn1 (centres undefined)	i	-2	402*	94	i	92
CC(NC(=O)NC12CC3CC(CC(C3)C1)C2)c1ccc2c(c1)OCO2 (centres undefined)	i	-1	-10	99	i	93
CCN(CC)CCNC(=O)c1ccc(NC(=O)c2ccc(Cl)c(S(=O)(=O)Nc3ccccc3OC)c2)cc1	.	12	.	104	.	147*
O=C1/C(=C/c2ccccn2)SC(=S)N1N1CCOCC1	i	-11	26	94	i	94
O=C(NNC(=O)c1cccnc1SCc1cccc([N+](=O)[O-])c1)c1ccccn1	i	-1	3	134*	i	106
CCCCC(=O)NC(=S)Nc1nnn(CCC)n1	i	-18	-2	43*[inhibitor]	i	53
CCOc1ccc(S(=O)(=O)Nc2cc(OC)ccc2OC)cc1	i	1	-15	97	i	99
Cc1ccc(-c2nc(CN(C)C(C3CC3)C3CC3)c(C)o2)cc1	i	-1	316*	98	i	97
C=C(C)COc1ccc(C2NC(=O)c3ccccc3O2)cc1OCC (centres undefined)	i	3	-15	102	i	106
COc1cccc(/C=C/C(=O)OCC(=O)NCCC2=CCCCC2)c1	i	6	-22	102	i	101
CCN(CC(=O)NC1CCS(=O)(=O)C1)C(=O)c1cc(OC)c(OC)c(OC)c1 (centres undefined)	.	.	16	.	.	.
N#Cc1nccnc1S(=O)(=O)c1cccs1	i	-7	361*	96	i	98
O=C(c1cncc(Br)c1)N1CCN(S(=O)(=O)c2ccc(Cl)cc2)CC1	i	0	306*	106	i	107
CCOC(=O)c1ccc2c(c1)nc(SCC(=O)N1CCCCC1)n2CC	i	4	293*	103	i	101
Cc1ccc(S(=O)(=O)N2C(=O)/C(=C3\SC(=S)NC3=O)c3ccccc32)cc1	i	-9	-16	78	i	82
Cc1cccc(C)c1NC(=O)CN(C)CC(=O)c1c(N)n(Cc2ccccc2)c(=O)n(C)c1=O	.	.	-3	.	.	.
C=CC[N+]1(CC#CCOC(c2ccccc2)c2ccccc2)CCOCC1	i	9	-20	110	i	111
COc1cc(S(=O)(=O)N2CCN(C(=O)c3ccco3)CC2)ccc1Cl	i	9	-5	108	i	113
O=C(CN1C(=O)NC2(CCc3ccccc32)C1=O)c1ccc(Br)cc1 (centres undefined)	i	.	278*	.	i	.
CCn1nc(C)c(CN2CCC(C(=O)Nc3cccc(-c4cccc(F)c4)c3)CC2)c1C	i	25*	13	106	i	136*
Cc1cc(C(=O)NNc2ccc(F)cc2F)no1	i	-22	538*	83	i	89
O=C(CS(=O)c1ccc(F)cc1)Nc1ccccc1Cl (centres undefined)	i	3	+	103	i	107
SMILES	CHT PAM	MEKK2 mut-MEK5	Mot1-301 SUMO	MEKK3 PB1 HTS	CHT block	MEKK2wt PB1 HTS
CCCC(C)C(=O)NCc1ccccc1OC (centres undefined)	i	0	-9	98	i	98
COc1ccc2c(Cl)c(C(=O)N/N=C/c3c(C)[nH]c4ccccc34)sc2c1	i	22	7	96	i	48*[inhibitor]
CCOC(=O)C1CCN(S(=O)(=O)c2c(Cl)ccc3nonc23)CC1	i	-6	92	96	-5.4*	92
CN(C)[C@@H]1C(=O)C(C(=O)NCN2CCCC2)=C(O)[C@@]2(O)C(=O)C3=C(O)c4c(O)cccc4[C@@](C)(O)C3CC12 (some centres undefined)	.	-11	.	63	.	26*[inhibitor]
COc1ccc(/C=C\c2cc(OC)c(OC)cc2CC[N+](C)(C)C)cc1OC	10*	6	5	111	i	101
COC(=O)C1=C(C(=O)OC)[C@@H]2N(C)c3ccccc3[C@@]23C[C@@H](C(=O)OC)N(C(=O)c2ccc(Br)cc2)C3=N1	i	2	88	115	i	133
Cc1sc(NC(=O)CSc2nc(N)cc(N)n2)c(C#N)c1C	i	-11	319*	92	i	89
Cc1ccc(C(=O)NCc2ccncc2)cc1S(=O)(=O)N1CCCCC1	i	-4	-5	98	i	97
C=CCN1C(=O)c2ccc(C(=O)N(CC)CC(=O)Nc3ccc(OC)cc3)cc2C1=O	i	.	11	.	i	.
CC(=O)c1ccc(N2CCN(C(=O)c3ccc(NC(=O)C4CCCO4)cc3)CC2)cc1 (centres undefined)	i	-5	1	81*[inhibitor]	i	87
O=C(NCc1ccc2c(c1)OCO2)c1ccc2c(c1)OCO2	i	10	-8	101	i	103
CC(Sc1ccc([N+](=O)[O-])cn1)C(=O)Nc1nccs1 (centres undefined)	i	17	19	103	i	157*
CC(C)(C)C1CCC(=NNC(=O)c2cc3c(s2)CCCC3)CC1 (centres undefined)	i	7	542*	101	i	94
O=C1OC(c2cccs2)=N/C1=C\c1ccc(-c2ccccc2Cl)o1	.	82*	.	105	.	62*
O=S(=O)(c1ccccc1)c1nnn2c1nc(NC1CCN(Cc3ccccc3)CC1)c1ccccc12	i	32*	1	102	i	146*
Nc1nc2ccc(C(=O)Nc3ccccc3)cc2s1	i	2	282*	102	i	103
Cc1ccc(S(=O)(=O)N2CCCCC2)cc1C(=O)N(CCc1ccccc1)Cc1ccccc1	i	.	.	.	i	.
COC(=O)CCCC(=O)N1CCCC(CNS(=O)(=O)c2ccc(OC)cc2)C1 (centres undefined)	i	-1	-5	98	i	101
c1ccc(Nc2nc(-c3ccccn3)cs2)cc1	i	3	61	112	i	109
C#CC[N+](C)(C)CC#Cc1ccc(Cl)cc1	i	8	-7	94	i	103
